Test results published in ChEMBL document CHEMBL3988442, “University of Dundee, Small-Polar-MMV Screening Library” (2021).
In all, about 48,000 compounds went through this assay and about 13,000 (27%) showed an effect of 50% or more. The list shows a part of the results.

Tested on: Wolbachia pipientis
Experiment: Anti-Wolbachia Cell-Based Screen
Assay type: functional
Parameters: scale not given: in the data most compounds retested in dose-response had high values
Conditions: 5 µM

| Compound | Percent Effect [%] |
| --- | --- |
| CCN1CCN(C2CCN(Cc3ncc(C(C)(C)C)o3)CC2)C1=O | -2.934 |
| OC(CN(Cc1ccccc1)Cc1cscn1)c1cccs1 (stereo not given) | -27.1 |
| Cc1ccc(C(C)NCCc2nccn2Cc2ccccc2)o1 (stereo not given) | -3.119 |
| CCN1CC(C(=O)N2CCc3cc(C(N)=O)n(C)c3C2)CCC1=O (stereo not given) | -10.45 |
| CN(C)S(=O)(=O)N1CCC(Oc2cccnn2)CC1 | 154.7 |
| O=C(C1CC=CC1)N1Cc2nccn2CC(CN2CCCC2)C1 (stereo not given) | 16.54 |
| CC(C)NC(=O)CN1CCC2(CC1)OCCO2 | -0.8474 |
| Cc1n[nH]c(C2CN(Cc3csc(C4CCCC4)n3)CCO2)n1 (stereo not given) | 6.822 |
| Cc1nc(CCCNC(=O)Nc2cc(F)cc(F)c2)n[nH]1 | 105.8 |
| Cc1ccc(CC(=O)NC(C)C(=O)N2CCS(=O)(=O)CC2)s1 (stereo not given) | 0.993 |
| CN(Cc1ccsc1)C(=O)CS(=O)(=O)Cc1ccc(Cl)c(Cl)c1 | -4.981 |
| CC(C)C1CN(C(=O)c2ccsc2)CCS1 (stereo not given) | 1.544 |
| COCCN1CCCC(c2ccnc3c(C(N)=O)cnn23)C1 (stereo not given) | 97.31 |
| CC(C)n1cnnc1Cn1c(=O)cnc2ccccc21 | -19.8 |
| CCc1nc2n(n1)CCCC2NC(=O)Nc1ccc(F)cc1C#N (stereo not given) | -29.22 |
| O=C(CNCCn1cccn1)NCC1(c2ccccc2)CCCC1 | 152.5 |
| COC(=O)N1CCCC(NC(=O)NCc2nc(C)cs2)C1 (stereo not given) | -5.295 |
| CN(C)CCNc1cc(-c2ncccc2Cl)c2cc[nH]c2n1 | -5.947 |
| O=C(O)C1CN(Cc2cccc(-c3ccccn3)c2)CCO1 (stereo not given) | 102.3 |
| CS(=O)(=O)Cc1ccc(Cl)c(NCc2noc(C3CC3)n2)c1 | -7.665 |
| Cc1ccc2nc(CN3CCC(O)(CN4CCCC4)CC3)cc(O)c2c1 | 3.677 |
| O=C(O)c1ccc(C2CCCN(C(=O)c3ccc[nH]3)C2)cc1 (stereo not given) | 96.47 |
| Cc1nc(NC(=O)c2c(-n3cnnn3)sc3c2CCC3)sc1C | 89.24 |
| COCc1nc(C(=O)N2CCN(Cc3cc(C)on3)CC2)cs1 | -18.23 |
| Cc1oc(-c2ccsc2)nc1CNC(C)Cn1cccn1 (stereo not given) | -4.999 |
| CC[C@@H](CO)Nc1nccc(-c2cnc3sc(C)cn3c2=O)n1 | 82.9 |
| O=C(NCC1CC1)C1CN(C(=O)c2ccnnc2)CC12CCOCC2 (stereo not given) | -9.874 |

| Compound | Percent Effect [%] |
| --- | --- |
| Cc1nn(CCC#N)c(C)c1CCC(=O)N(C(C)C)C1CC1 | -0.4171 |
| N#Cc1ccccc1OCCN1CCCC(c2noc(C3CC3)n2)C1 (stereo not given) | 29.76 |
| CN(C)S(=O)(=O)NCc1cccnc1Oc1ccc(F)c(F)c1 | -7.83 |
| Cc1n[nH]cc1CNC(=O)Nc1cccc(OCC(F)(F)F)c1 | -23.93 |
| Cc1ccc(-c2cnc3n2CCN(C)C32CCN(CC3CC3)CC2)cc1.O=C(O)C(F)(F)F.O=C(O)C(F)(F)F.O=C(O)C(F)(F)F | 0.5048 |
| Cc1cnc2n(c1=O)C(CC(=O)NCc1ccc(F)cc1)CS2 (stereo not given) | 120.7 |
| Cc1noc(C)c1CN1CCN(Cc2cccnc2)c2ncccc2C1.O=C(O)C(F)(F)F.O=C(O)C(F)(F)F.O=C(O)C(F)(F)F | -12.75 |
| COc1cccc(-c2nc(CNC(C)Cn3cccn3)cs2)c1 (stereo not given) | 12.67 |
| N#Cc1cccc(N2CCC(CO)(CCOc3ccccc3)CC2)n1 | -8.445 |
| COc1cccc(CN2CC[C@H](NC(C)=O)[C@@H](O)CC2)c1F | 34.02 |
| Cn1c(Cn2ncc(N3CCCCC3)cc2=O)nc2ccccc21 | 93.17 |
| CCC(CNC(=O)c1ccc(Br)o1)N1CCc2ccccc2C1 (stereo not given) | -5.246 |
| CN(C)C1CCN(C(=O)c2cc3c(s2)CCN3C(=O)C2CC2)CC1.O=C(O)C(F)(F)F | -3.085 |
| O=C(N[C@@H]1CCNC[C@H]1O)c1ccc(F)c(F)c1 | 7.783 |
| CCc1n[nH]c(C2CN(C(=O)c3cnc(C)s3)CCO2)n1 (stereo not given) | 1.148 |
| Cc1ccc(C(O)CNCCn2cccn2)cc1C (stereo not given) | -13.13 |
| CS(=O)(=O)CCC(=O)N1C[C@@H]2CC[C@H](C1)N(Cc1ccccn1)C2=O | 13.71 |
| CCC(NCc1cccc(Cl)c1)c1ccccc1OCC(=O)NC (stereo not given) | -3.101 |
| CCC(NC(=O)CCNC(=O)c1ccccc1F)c1cc(C)ccn1 (stereo not given) | -12.53 |
| Cc1cc(C)c(CNC(=O)N(C)CC2CCCCO2)c(=O)[nH]1 (stereo not given) | -5.607 |
| CCc1ccc(S(=O)(=O)Nc2c(C)cccc2C(=O)O)s1 | -3.804 |
| CC(=O)N1CCN(Cc2cccs2)CC2(CC(=O)N(C)C2)C1.O=C(O)C(F)(F)F (stereo not given) | 101.6 |
| COCCC(=O)N1CCC2(CN(Cc3ccc(OC)c(F)c3)C2)C1 | 5.323 |
| O=C1NCC(C(=O)Nc2ncc(Cc3ccccc3)s2)N1 (stereo not given) | 107.9 |
| O=C1CCC2(CCCN(c3ncc(F)cn3)CC2)N1Cc1ccccc1 (stereo not given) | -5.866 |
| Cc1cc(F)ccc1CN1CCCC(O)(CN2CCCC2)C1 (stereo not given) | 20.34 |
| COCCN1CCC2(C1)c1ccccc1S(=O)(=O)N2Cc1ccccc1.O=C(O)C(F)(F)F (stereo not given) | 6.934 |

| Compound | Percent Effect [%] |
| --- | --- |
| CCSCCNC(=O)Nc1cc(C(=O)N2CCOCC2)ccc1Cl | 4.121 |
| N#Cc1cccnc1NCCNC(=O)N1CCCSCC1 | -6.239 |
| Cc1ccccc1CSCCn1nc2ccccn2c1=O | 8.414 |
| CC(C)N1CCC(Cc2cc(-c3cc(F)ccc3C(=O)O)ncn2)C1 (stereo not given) | 139.5 |
| O=C(O)c1csc(S(=O)(=O)N2CCN(Cc3ccc(Cl)cc3)CC2)c1 | 3.67 |
| COCCC(=O)NC(C)(C(N)=O)c1cccc(Cl)c1 (stereo not given) | 111.9 |
| O=C(NCc1nnc2n1CCCCC2)N(Cc1ccncc1)C1CC1 | -19.08 |
| CN(C)C(=O)CN1C(=O)[C@H]2CC[C@@H]1CN(Cc1ccccc1C#N)C2 | -21.45 |
| CNC(=O)c1cccc(NC(=O)CN2CCN(S(C)(=O)=O)CC2)c1 | 1.111 |
| Cc1nc(C)n(C2CCCN(C(=O)Cc3n[nH]c4ccccc34)C2)n1 (stereo not given) | -3.08 |
| O=C(CCN1CCCN(c2nccs2)CC1)NCC1CCCCC1 | -7.888 |
| O=C(NCCc1nccs1)C1CCCN(Cc2ccco2)C1 (stereo not given) | -29.34 |
| CCc1nc(COc2ccc(N(C)C(C)=O)cc2)no1 | -47.78 |
| CCNC(=O)NC(C)(C)C(=O)NCCc1csc2ccccc12 | 9.687 |
| O=C(NCC1CC1)C1CN(C(=O)c2cccc(Cl)c2)CC12CCOCC2 (stereo not given) | -0.2514 |
| CC(=O)c1cccc(NC(=O)CN2CCCCC2C(=O)N2CCCC2)c1 (stereo not given) | -9.292 |
| CNS(=O)(=O)c1ccc(CNC(=O)c2ccccn2)cc1 | 0.2857 |
| Cc1nc(C)c2c(n1)CCN(Cc1ccsc1)CC2 | 5.852 |
| CC(=O)N1CCn2c(-c3cccc(F)c3)cnc2C12CCNCC2.O=C(O)C(F)(F)F | 7.148 |
| O=C(NC1CC1)C1CCN(Cn2nc(-c3ccccc3)oc2=O)CC1 | 10.01 |
| N#Cc1ccccc1CN1CCC(c2nccn2CC(N)=O)CC1 | -2.764 |
| CCn1c(CN(C)C)nnc1C1CCN(Cc2cccc(F)c2F)CC1 | 8.209 |
| CCOCCn1c(=O)n(CCC(C)C)c2ncc(C(=O)O)cc21 | -3.937 |
| CCS(=O)(=O)N1Cc2ncn(C)c2C(COCC2CCOCC2)C1.O=C(O)C(F)(F)F (stereo not given) | -11.73 |
| Cc1ccc(-c2nc(CN3CCOC(c4ccccc4)C3)cs2)o1 (stereo not given) | 7.737 |
| O=C(c1ccc2nccnc2c1)N1CCN(CCO)[C@@H]2CS(=O)(=O)C[C@@H]21 | -5.397 |
| Cc1c(NCc2ccc(C#N)cc2)cccc1S(=O)(=O)NC1CC1 | -7.698 |

| Compound | Percent Effect [%] |
| --- | --- |
| CCn1ncc(S(=O)(=O)N[C@@H]2CCC[C@@H](n3ccnc3)[C@@H]2O)c1C | 136.1 |
| Cc1nc(CN(C)c2nc3c(cnn3C(C)(C)C)c(=O)[nH]2)cs1 | 2.09 |
| Cc1nc(CN2CCC3(CCN(c4cnn(C)c4)C3=O)C2)cs1.O=C(O)C(F)(F)F (stereo not given) | 109 |
| CNS(=O)(=O)CC(=O)N1CCC(c2ccc(F)c(F)c2)CC1 | -2.799 |
| CCC(Nc1nccc(C2CCCC2)n1)c1ncccc1C (stereo not given) | -9.409 |
| CN(Cc1cccc(-n2cccn2)c1)c1cc(N2CCCC2)nc(N)n1 | 13.85 |
| COC(=O)C1CN(CC(=O)Nc2cc(F)ccc2F)c2ccccc21 (stereo not given) | 6.543 |
| CC(NC(=O)N1CCCN(Cc2cccs2)CC1)c1cccnc1 (stereo not given) | -8.61 |
| CCC(NC(=O)c1c(C(=O)O)cnn1C)c1ccc(C)cc1C (stereo not given) | 109.1 |
| COc1cccc2c1OCC(C(=O)NCCc1nnc(N)s1)C2 (stereo not given) | 12.39 |
| CN(CC1CN(Cc2cn3ccsc3n2)CCO1)c1cccnn1 (stereo not given) | 13.06 |
| Cc1nn(C)cc1C1=NS(=O)(=O)N(C)C(C(=O)Nc2ccc(Br)cc2)=C1 | 160.2 |
| CCN(CC(=O)NC(C)C)S(=O)(=O)N1CCC(C)C1 (stereo not given) | 1.094 |
| CC(NC(=O)NCCCn1ccnc1)c1ccc2c(c1)OCCCO2 (stereo not given) | -3.282 |
| CCC(C(=O)NC1(COC)CCCC1)n1cccn1 (stereo not given) | 10.41 |
| CN(Cc1nc(Cc2cccc(C(F)(F)F)c2)no1)C(C1CC1)C1CC1 | 104.1 |
| Cc1cccnc1CNc1cc(N2CCCC2CO)ncn1 (stereo not given) | -0.7119 |
| CCOC(=O)c1c(NC(=O)C2CCN(C(C)=O)CC2)sc(C)c1CC | 114.1 |
| O=C(Nc1ccnc(OC2CCOC2)c1)C1CCC1 (stereo not given) | -17.8 |
| CCC(O)CN1CCN(C(=O)c2sccc2C2CC2)CC1 (stereo not given) | 131.2 |
| Cc1ccc(CC(=O)N2Cc3nccn3CC(Cn3cccn3)C2)cc1 (stereo not given) | -9.367 |
| O=C1CCC(c2nc(C3CCN(C(=O)Cc4cccs4)CC3)no2)N1 (stereo not given) | 131.4 |
| Cc1ccc(C(=O)NS(=O)(=O)c2cccc3cnccc23)c(=O)[nH]1 | -6.684 |
| COc1cnc(C2(O)CCN(C(=O)c3ccccn3)CC2)c(OC)n1 | 107.9 |
